The results in this text go back to PubChem BioAssay (Tox21).

Experiment [1] in a line: Caspase-3/7 induction in HepG2 cells by small molecules, qHTS assay (AID 1346978). Note: nearly all actives have a fitted effect of over 15% in size. Note: potency is the fitted concentration of half-maximal effect. In a few lines: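 Caspase-3/7 induction was measured by Caspase-Glo 3/7 luminescence (30 min, room temperature) after a 17 hr compound exposure of wild-type HepG2 cells seeded at 2,000 per well and pre-incubated 5 hr.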
Experiment [2] is described as follows: Caspase-3/7 induction in CHO-K1 cells by small molecules, qHTS cell viability counter screen (AID 1346979). Note: nearly all actives have a fitted effect of over 35% in size. Note: potency is the fitted concentration of half-maximal effect. In a few lines: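 To flag cytotoxic compounds, treated CHO-K1 wild-type cells were given CellTiter-Fluor at 16hr and read fluorescently after 1hr at 37C; the caspase-3/7 luminescence was measured in these same wells.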
Experiment [3] can be described thus: Caspase-3/7 induction in HepG2 cells by small molecules, qHTS cell viability counter screen (AID 1346981). Note: nearly all actives have a fitted effect of over 30% in size. Note: potency is the fitted concentration of half-maximal effect. The essentials: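 CellTiter-Fluor fluorescence measured viability in the same wells used for Caspase-Glo 3/7. HepG2 (wild type) at 2,000 cells/well were pre-incubated 5 hr, dosed, and given reagent at 16 hr, with 1 hr further at 37C.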
(qHTS replaces the single test concentration by a dilution series.)

Experiment [4] addresses Acetylcholinesterase (Homo sapiens) (UniProt P22303). The experiment in a line: Acetylcholinesterase (AChE) small molecule antagonists: colormetric cell-based qHTS assay (AID 1347395; calls by dose curve; note: nearly all actives have a fitted effect of over 30% in size). In a few lines: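 Neuroblastoma line SH-SY5Y supplied the enzyme; cells were preincubated with compound for 30 min at 37 C and 5% CO2. Acetylthiocholine with DTNB was then added for 90 min at 37 C, and thiocholine was measured by colour.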

Experiment [5] has the same target. The experiment in a line: Acetylcholinesterase (AChE) small molecule antagonists: enzyme-based qHTS assay (AID 1347397; calls by dose curve; note: nearly all actives have a fitted effect of over 55% in size). As to conditions: Potency: AChE enzyme activity inhibition. In a few lines: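 Colorimetric DTNB readout of acetylthiocholine hydrolysis, 10 min at room temperature, after 30 min room-temperature exposure of 50 mU/mL recombinant human enzyme to compound; DMSO vehicle control.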

Experiment [6] has the same target. The experiment in a line: Acetylcholinesterase (AChE) small molecule antagonists: fluorescence cell-based qHTS assay (AID 1347398; calls by dose curve; note: nearly all actives have a fitted effect of over 50% in size). The settings on record: Potency: AChE activity. The essentials: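 Cellular AChE activity read as thiocholine from acetylthiocholine hydrolysis, detected by Thiolite Green fluorescence at 490/520 nm after 40 min at room temperature. Compounds were pre-incubated 30 min at 37 C on adherent SH-SY5Y cells.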

Experiment [7] shares this target. Kind of experiment: Acetylcholinesterase (AChE) small molecule antagonists: enzyme-based qHTS assay with human liver microsomes (AID 1347399; calls by dose curve; note: nearly all actives have a fitted effect of over 60% in size). As to conditions: Potency: qHTS inhibition. In a few lines: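 Recombinant human AChE (50 mU/mL in the enzyme mix) and human liver microsomes (0.25 mg/mL final) were preincubated with compound and NADPH (0.25 mg/mL final) for 30 min at 37 C. Acetylthiocholine/DTNB was then added; thiocholine was read colorimetrically after 10 min at room temperature.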

Experiment [8] has as its target Cytochrome P450 2D6 (Homo sapiens) (UniProt P10635). Kind of experiment: Cytochrome P450 Family 2 Subfamily D Member 6 (CYP2D6) small molecule antagonists: luciferase reporter qHTS assay (AID 1671196). Note: nearly all actives have a fitted effect of over 50% in size. Note: potency is the fitted concentration of half-maximal effect. In a few lines:
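CYP2D6 activity was followed as luminescence from its luciferin product after a 1 h NADPH-driven reaction at room temperature. Enzyme-substrate mix and compound were pre-incubated for 10 min, and the signal was read 20 min after adding detection reagent.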

In experiment [9] the target is Cytochrome P450 2C19 (Homo sapiens) (UniProt P33261). The experiment in a line: Cytochrome P450 Family 2 Subfamily C Member 19 (CYP2C19) small molecule antagonists: luciferase reporter qHTS assay (AID 1671197). Note: nearly all actives have a fitted effect of over 65% in size. Note: potency is the fitted concentration of half-maximal effect. The essentials:
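P450-Glo CYP2C19 screening system; proluciferin substrate; DMSO compound stocks; 10 min RT preincubation; NADPH regeneration, 1 h at 37C; luciferin detection reagent, 20 min RT; luminescence as RLU.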

Experiment [10] deals with Cytochrome P450 2C9 (Homo sapiens) (UniProt P11712). Kind of experiment: Cytochrome P450 Family 2 Subfamily C Member 9 (CYP2C9) small molecule antagonists: luciferase reporter qHTS assay (AID 1671198). Note: nearly all actives have a fitted effect of over 50% in size. Note: potency is the fitted concentration of half-maximal effect. In a few lines:
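Enzyme-substrate mix preincubated with compound 10 min at room temperature; reaction started with NADPH regeneration solution, 1 h 37C. Luminescent luciferin product read after 20 min detection reagent.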

Experiment [11] has as its target Cytochrome P450 1A2 (Homo sapiens) (UniProt P05177). Kind of experiment: Cytochrome P450 Family 1 Subfamily A Member 2 (CYP1A2) small molecule antagonists: luciferase reporter qHTS assay (AID 1671199). Note: nearly all actives have a fitted effect of over 50% in size. Note: potency is the fitted concentration of half-maximal effect. The essentials: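 Luminescence from luciferin formed by CYP1A2 from a proluciferin substrate, read 20 min after detection reagent. Compound was pre-incubated 10 min with enzyme-substrate, and reaction started with NADPH regeneration solution for 1 h at room temperature; furafylline control.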

Experiment [12] has as its target Voltage-gated inwardly rectifying potassium channel KCNH2 (Homo sapiens) (UniProt Q12809). Kind of experiment: Human Ether-a-go-go-Related Gene (hERG) channel small molecule antagonists: fluorescence cell-based qHTS assay (AID 1671200). Note: nearly all actives have a fitted effect of over 50% in size. Note: potency is the fitted concentration of half-maximal effect. In a few lines:
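Measured: Tl+ flux via fluorescence (480/540 nm) in hERG-expressing U2OS cells after 1 h dye loading at room temperature.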
(In general: hERG is a cardiac potassium channel; its block is linked to QT prolongation.)

Experiment [13] is described as follows: Caspase-3/7 induction in CHO-K1 cells by small molecules, qHTS assay (AID 1346980). Note: nearly all actives have a fitted effect of over 15% in size. In a few lines:
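Luminescent Caspase-Glo 3/7 read (30min, room temperature) quantified apoptosis induction. Cells were wild-type CHO-K1, treated with compound for 17hr at 37 C and 5% CO2.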

Experiment [14] concerns the target Nuclear receptor subfamily 1 group I member 2 (Homo sapiens) (UniProt O75469). The experiment in a line: Human pregnane X receptor (PXR) small molecule agonists, qHTS assay (AID 1346982). Note: nearly all actives have a fitted effect of over 35% in size. Note: potency is the fitted concentration of half-maximal effect. The essentials: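 Agonist mode: luminescence from ONE-Glo after 24 h compound exposure at 37C in HepG2 cells carrying hPXR-responsive CYP3A4 luciferase, plated in charcoal-stripped serum medium 5 h beforehand.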

In experiment [15] the target is Cytochrome P450 3A4 (Homo sapiens) (UniProt P08684). The experiment in a line: Cytochrome P450 Family 3 Subfamily A Member 4 (CYP3A4) small molecule antagonists: luciferase reporter qHTS assay (AID 1671201). Note: nearly all actives have a fitted effect of over 50% in size. Note: potency is the fitted concentration of half-maximal effect. The essentials:
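Setup: enzyme-substrate mix, compound pin transfer, 10 min RT. Reaction: NADPH regeneration solution, 1 h RT. Readout: detection reagent stops turnover, luminescence measured after 20 min, expressed in relative luminescence units.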
For orientation: A reporter such as luciferase makes a cellular process visible.

Experiment [16] addresses Nuclear receptor subfamily 1 group I member 2 (Rattus norvegicus) (UniProt Q9R1A7). The experiment in a line: Rat pregnane X receptor (rPXR) activation by small molecules, qHTS assay (AID 1346983). Note: nearly all actives have a fitted effect of over 20% in size. The settings on record: rPXR luciferase reporter cells, One-Glo luminescence, 24 h; max activation: hits give high values. The essentials: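 Luminescent readout (One-Glo luciferase, 30 min room temperature) followed 24 hr compound treatment at 37 C of rPXR cells plated 2,000 per well and preincubated 5hr; qHTS format with compounds delivered in DMSO.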

The target in experiment [17] is Nuclear receptor subfamily 1 group I member 2 (Homo sapiens) (UniProt O75469). The experiment in a line: CYP3A4 induction through human pregnane X receptor (PXR) by small molecules, qHTS assay (AID 1346984). Note: nearly all actives have a fitted effect of over 40% in size. In a few lines:
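Read-out is luminescence after One-Glo addition, following a 3 hr, 37C incubation with Luciferin-IPA CYP3A4 substrate (3uM final). Before that, compounds were on DPX-2 cells (HepG2 co-transfected with PXR element plus CYP3A4-promoter luciferase) for 24 hr at 37C.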

Unmarked numbers belong to inactive results. Results filed as inconclusive are left out. Calls of active or inactive are those of the source. Unless noted, calls come from the whole dose curve; as a rule, active = well fitted curve in the direction sought with a large enough effect in the repeat runs; inconclusive = weak or mixed curves; inactive = no such curve, though single readings can be large; an effect the other way counts as inactive or inconclusive.
% is set by controls: 0 for no effect and ±100 for the full control effect.

Sequence of Cytochrome P450 2D6 (Homo sapiens) (P10635 whole entry, looked up): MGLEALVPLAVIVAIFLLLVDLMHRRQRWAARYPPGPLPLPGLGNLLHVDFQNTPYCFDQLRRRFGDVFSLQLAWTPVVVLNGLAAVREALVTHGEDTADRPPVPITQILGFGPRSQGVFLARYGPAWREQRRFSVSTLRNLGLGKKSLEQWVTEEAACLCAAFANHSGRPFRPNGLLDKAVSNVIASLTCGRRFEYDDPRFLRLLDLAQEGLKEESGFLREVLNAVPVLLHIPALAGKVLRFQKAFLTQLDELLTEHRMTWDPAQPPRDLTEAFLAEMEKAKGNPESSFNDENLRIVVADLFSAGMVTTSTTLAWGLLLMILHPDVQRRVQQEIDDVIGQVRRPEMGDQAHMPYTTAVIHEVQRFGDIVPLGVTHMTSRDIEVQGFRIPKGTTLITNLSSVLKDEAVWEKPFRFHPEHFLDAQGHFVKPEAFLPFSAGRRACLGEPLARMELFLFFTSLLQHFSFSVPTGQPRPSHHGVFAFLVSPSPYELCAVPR
Sequence of Voltage-gated inwardly rectifying potassium channel KCNH2 (Homo sapiens) (Q12809 whole entry, looked up): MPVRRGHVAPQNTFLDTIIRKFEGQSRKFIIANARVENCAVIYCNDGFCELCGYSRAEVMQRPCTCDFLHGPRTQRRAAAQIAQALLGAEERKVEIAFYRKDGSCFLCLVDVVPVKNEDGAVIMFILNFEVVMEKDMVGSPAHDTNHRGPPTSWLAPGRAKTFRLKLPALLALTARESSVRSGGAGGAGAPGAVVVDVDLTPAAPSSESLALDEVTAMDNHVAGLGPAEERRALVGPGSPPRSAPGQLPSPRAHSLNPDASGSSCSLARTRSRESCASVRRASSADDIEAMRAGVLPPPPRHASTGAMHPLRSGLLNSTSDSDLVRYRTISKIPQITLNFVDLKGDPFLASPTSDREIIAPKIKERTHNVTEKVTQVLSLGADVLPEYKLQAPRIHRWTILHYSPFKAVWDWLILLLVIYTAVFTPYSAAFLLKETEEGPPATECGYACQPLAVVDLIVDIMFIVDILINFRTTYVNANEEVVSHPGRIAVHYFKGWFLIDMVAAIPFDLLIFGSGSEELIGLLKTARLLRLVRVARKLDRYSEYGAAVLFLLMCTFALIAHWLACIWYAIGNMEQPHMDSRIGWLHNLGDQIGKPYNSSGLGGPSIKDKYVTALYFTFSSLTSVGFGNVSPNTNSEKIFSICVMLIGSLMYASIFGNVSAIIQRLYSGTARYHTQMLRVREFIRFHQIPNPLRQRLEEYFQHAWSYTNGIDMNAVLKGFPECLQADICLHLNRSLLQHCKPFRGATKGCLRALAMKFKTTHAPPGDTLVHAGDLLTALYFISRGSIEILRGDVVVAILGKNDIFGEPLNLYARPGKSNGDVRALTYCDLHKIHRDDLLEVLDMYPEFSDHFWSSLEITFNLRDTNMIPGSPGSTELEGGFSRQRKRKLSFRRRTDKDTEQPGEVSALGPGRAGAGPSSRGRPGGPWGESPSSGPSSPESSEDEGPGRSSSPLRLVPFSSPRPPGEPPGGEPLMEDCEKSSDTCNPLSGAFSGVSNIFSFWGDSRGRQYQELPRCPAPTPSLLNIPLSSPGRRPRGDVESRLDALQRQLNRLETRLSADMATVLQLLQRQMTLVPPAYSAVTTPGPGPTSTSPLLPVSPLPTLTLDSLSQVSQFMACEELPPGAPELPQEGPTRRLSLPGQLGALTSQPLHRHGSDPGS
Sequence of Cytochrome P450 3A4 (Homo sapiens) (P08684 whole entry, looked up): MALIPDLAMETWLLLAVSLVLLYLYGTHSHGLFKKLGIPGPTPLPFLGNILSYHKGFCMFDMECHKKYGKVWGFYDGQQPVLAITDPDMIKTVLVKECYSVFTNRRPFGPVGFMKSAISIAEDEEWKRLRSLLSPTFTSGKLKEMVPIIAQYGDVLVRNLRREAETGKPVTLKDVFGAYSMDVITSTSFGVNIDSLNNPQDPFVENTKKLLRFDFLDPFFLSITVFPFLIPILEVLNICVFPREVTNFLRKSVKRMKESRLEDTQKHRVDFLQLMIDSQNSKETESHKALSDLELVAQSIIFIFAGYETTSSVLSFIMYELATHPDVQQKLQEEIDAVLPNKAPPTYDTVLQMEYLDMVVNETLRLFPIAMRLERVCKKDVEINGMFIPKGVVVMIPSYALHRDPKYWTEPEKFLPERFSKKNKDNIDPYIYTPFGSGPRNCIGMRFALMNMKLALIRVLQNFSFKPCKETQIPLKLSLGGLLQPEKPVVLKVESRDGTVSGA
Sequence of Nuclear receptor subfamily 1 group I member 2 (Homo sapiens) (O75469 whole entry, looked up): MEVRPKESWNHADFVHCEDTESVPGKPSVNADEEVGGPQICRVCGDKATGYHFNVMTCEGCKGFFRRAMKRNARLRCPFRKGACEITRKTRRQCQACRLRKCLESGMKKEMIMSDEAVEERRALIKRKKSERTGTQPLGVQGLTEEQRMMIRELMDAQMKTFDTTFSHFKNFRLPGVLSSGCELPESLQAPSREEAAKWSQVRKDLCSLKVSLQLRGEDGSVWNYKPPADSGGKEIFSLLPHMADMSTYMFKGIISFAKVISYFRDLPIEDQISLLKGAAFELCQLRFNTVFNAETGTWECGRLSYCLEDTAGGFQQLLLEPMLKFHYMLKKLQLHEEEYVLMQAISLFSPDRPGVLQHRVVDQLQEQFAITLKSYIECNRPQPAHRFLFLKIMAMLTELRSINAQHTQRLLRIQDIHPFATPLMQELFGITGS
Sequence of Cytochrome P450 2C19 (Homo sapiens) (P33261 whole entry, looked up): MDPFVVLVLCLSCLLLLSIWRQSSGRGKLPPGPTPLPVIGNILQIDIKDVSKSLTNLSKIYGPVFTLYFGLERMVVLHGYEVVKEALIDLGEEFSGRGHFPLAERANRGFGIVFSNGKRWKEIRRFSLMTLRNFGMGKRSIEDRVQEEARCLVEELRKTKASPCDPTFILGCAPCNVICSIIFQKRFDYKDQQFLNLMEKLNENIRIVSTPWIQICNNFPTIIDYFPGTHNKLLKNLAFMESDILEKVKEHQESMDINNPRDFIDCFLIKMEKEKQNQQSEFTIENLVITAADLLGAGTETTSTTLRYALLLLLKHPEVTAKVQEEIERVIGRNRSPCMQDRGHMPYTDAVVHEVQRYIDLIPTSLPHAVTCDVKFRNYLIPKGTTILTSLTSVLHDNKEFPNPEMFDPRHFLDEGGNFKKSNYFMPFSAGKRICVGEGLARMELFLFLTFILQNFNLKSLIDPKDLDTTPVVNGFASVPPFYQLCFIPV
Sequence of Acetylcholinesterase (Homo sapiens) (P22303 whole entry, looked up): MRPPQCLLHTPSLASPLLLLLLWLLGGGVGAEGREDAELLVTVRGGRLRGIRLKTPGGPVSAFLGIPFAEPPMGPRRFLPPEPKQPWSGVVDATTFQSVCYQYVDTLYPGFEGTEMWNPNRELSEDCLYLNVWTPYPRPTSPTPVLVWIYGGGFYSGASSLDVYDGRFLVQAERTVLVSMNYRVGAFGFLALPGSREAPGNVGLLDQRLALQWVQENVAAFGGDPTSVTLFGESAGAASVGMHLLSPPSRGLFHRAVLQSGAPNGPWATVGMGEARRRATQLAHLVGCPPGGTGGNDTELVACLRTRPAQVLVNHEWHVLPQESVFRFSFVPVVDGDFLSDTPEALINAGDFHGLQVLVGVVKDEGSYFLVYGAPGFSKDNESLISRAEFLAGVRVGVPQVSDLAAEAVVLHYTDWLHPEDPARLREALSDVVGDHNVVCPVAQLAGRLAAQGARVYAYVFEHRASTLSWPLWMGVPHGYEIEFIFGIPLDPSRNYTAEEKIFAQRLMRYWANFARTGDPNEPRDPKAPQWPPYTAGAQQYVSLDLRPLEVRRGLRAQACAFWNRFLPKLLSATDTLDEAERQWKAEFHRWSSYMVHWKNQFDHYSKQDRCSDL
Sequence of Cytochrome P450 2C9 (Homo sapiens) (P11712 whole entry, looked up): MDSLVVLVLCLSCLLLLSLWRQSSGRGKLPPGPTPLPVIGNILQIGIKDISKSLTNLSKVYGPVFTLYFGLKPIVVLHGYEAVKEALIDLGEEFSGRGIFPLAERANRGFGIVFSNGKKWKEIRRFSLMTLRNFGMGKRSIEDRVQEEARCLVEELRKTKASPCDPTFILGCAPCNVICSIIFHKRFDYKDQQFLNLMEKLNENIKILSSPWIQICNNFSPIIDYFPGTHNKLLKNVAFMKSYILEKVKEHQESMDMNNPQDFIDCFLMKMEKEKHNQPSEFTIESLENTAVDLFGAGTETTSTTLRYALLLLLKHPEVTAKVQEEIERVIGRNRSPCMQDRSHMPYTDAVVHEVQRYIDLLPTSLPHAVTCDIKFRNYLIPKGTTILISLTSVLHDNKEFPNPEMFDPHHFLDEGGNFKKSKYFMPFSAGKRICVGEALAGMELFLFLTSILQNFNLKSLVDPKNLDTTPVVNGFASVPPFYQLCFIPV
Sequence of Cytochrome P450 1A2 (Homo sapiens) (P05177 whole entry, looked up): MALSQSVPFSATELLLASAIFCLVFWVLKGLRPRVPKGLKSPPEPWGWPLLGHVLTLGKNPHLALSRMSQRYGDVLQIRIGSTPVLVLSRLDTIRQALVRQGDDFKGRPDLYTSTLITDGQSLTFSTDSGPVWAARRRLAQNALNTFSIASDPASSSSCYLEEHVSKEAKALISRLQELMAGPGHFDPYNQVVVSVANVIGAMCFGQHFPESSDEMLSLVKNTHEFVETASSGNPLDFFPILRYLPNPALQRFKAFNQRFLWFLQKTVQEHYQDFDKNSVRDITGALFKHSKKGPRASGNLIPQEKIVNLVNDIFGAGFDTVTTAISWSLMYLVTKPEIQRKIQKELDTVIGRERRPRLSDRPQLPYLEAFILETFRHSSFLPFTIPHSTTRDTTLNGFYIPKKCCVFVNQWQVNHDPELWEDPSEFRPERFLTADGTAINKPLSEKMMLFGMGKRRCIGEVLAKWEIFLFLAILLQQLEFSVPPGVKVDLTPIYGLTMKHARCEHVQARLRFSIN

Take `CCC(OC(C)=O)C(CC(C)NC)(c1ccccc1)c1ccccc1` (stereo unspecified): the Potency in experiment [1] is 69.2 µM (active); in experiment [2], 69.2 µM (active); in experiment [3], 69.2 µM (active); in [8] it was 14.3 µM (active); in experiment [9], 32 µM (active); in experiment [12], 8.78 µM (active). Besides, the Potency entry in experiment [4], in experiment [5], in [6], in experiment [7], in experiment [10] and in [11] was “inactive” in each case.

As for `Cc1ccc2cc3c(ccc4ccccc43)c3c2c1CC3`, the Potency in [1] is 6.13 µM (active); in [14], 6.13 µM (active); in experiment [10], 5.65 µM (active); in experiment [11], 0.449 µM (active); in experiment [15], 8.96 µM (active). For the same compound, the Potency result in experiment [2], in experiment [13], in experiment [4], in experiment [5], in experiment [6] and in experiment [7] was “inactive” each time. Also, the Potency entry in [8] and in experiment [12] was “inactive” throughout.

For `C#CCC1=C(C)C(OC(=O)C2C(C=C(C)C)C2(C)C)CC1=O` (stereo unspecified), the Potency result in experiment [1], in [13], in experiment [3], in experiment [4], in [5] and in [6] was “inactive” in each case. The Potency entry in experiment [7] is “inactive”. Also, the Potency in experiment [14] was 10.8 µM (active); in experiment [8], 39.7 µM (active); in experiment [9], 4.99 µM (active); in experiment [10], 12.5 µM (active); in [11], 25 µM (active); in experiment [12] it was 43.4 µM (active). For the same compound, in experiment [15], the Potency was 8.88 µM (active).

`Nc1cc(Cl)ccc1Cl`: the Potency result in experiment [1], in [13], in [3], in [14], in [4] and in experiment [5] was “inactive” throughout. For the same compound, the Potency result in [6], in [7], in experiment [8], in experiment [9], in [10] and in experiment [12] was “inactive” in each case. Also, the Potency in [11] was 31.5 µM (active).

Turning to `C=Cc1cccc(CCl)c1`, the Potency result in experiment [1], in experiment [2], in [13], in experiment [14], in [4] and in experiment [6] was “inactive” in each case. Besides, the Potency entry in experiment [7], in [10], in experiment [12] and in experiment [15] was “inactive” in each case.

With `COc1nc(C)nc(NC(=O)NS(=O)(=O)c2ccccc2Cl)n1`, the Potency result in [1], in experiment [13], in experiment [3], in experiment [14], in experiment [4] and in experiment [5] was “inactive” each time. Besides, the Potency entry in experiment [6], in experiment [7], in experiment [8], in [9], in [10] and in experiment [12] was “inactive” in each case. Moreover, the Potency entry in experiment [15] was “inactive”.

Regarding `CC(C)NCC(O)c1ccccc1Cl` (stereo unspecified), the Potency entry in experiment [1], in experiment [13], in [3], in experiment [14], in experiment [17] and in experiment [4] was “inactive” in each case. In addition, the Potency result in [5], in [6], in experiment [7], in experiment [9], in experiment [10] and in experiment [11] was “inactive” throughout. For the same compound, the Potency result in [12] and in experiment [15] was “inactive” each time. For the same compound, the max activation in experiment [16] was 1.03%. In [8], the Potency is 7.76 µM (active).

`CN1C(=O)[C@@H](NC(=O)c2cc3ccccc3[nH]2)N=C(c2ccccc2)c2ccccc21`: the Potency entry in [1], in experiment [2], in experiment [3], in [14], in [17] and in experiment [4] was “inactive” in each case. The Potency result in [5], in experiment [6], in experiment [7], in experiment [8], in experiment [9] and in experiment [11] was “inactive” in each case. Also, the Potency entry in experiment [15] was “inactive”. Also, the max activation in experiment [16] was -0.0388%. Besides, the Potency in experiment [10] is 4.9 µM (active).
